Results reported in PubChem BioAssay (NCATS).
Several values for one entry are separate records, joined by “and”; a condition that tells them apart may be missing. Identical values can stand only once. Records with an inconclusive call do not appear. Activity calls are given as the source filed them. Unless noted, calls come from the whole dose curve.

Columns and labels:
[1] = molecular target: Mitogen-activated protein kinase 10 (Mus musculus) (UniProt Q61831); test: JNK3 AlphaScreen Assay (AID 530; active = well fitted curve in either direction with a large enough effect, not every such curve was filed as active;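 note: kinase came from lysate of stimulated human HepG2 cells; signal reports phosphorylation of biotinylated GST-cJun 1-79 at Ser73 with 10 µM ATP; series mostly up to about 57 µM; % is set by controls: 0 for no effect and ±100 for the full control effect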)
Method in brief: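 Compound titrations were preincubated 15 minutes at room temperature with substrate, antibody and pre-activated JNK3-containing HepG2 lysate. Reactions were started with 10 uM ATP and stopped with EDTA-containing bead buffer for AlphaScreen detection.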

[2] = molecular target: Cytochrome P450 3A4 (Homo sapiens) (UniProt P08684); test: qHTS Assay for Activators of Cytochrome P450 3A4 (AID 885; active = well fitted curve in the direction sought with a large enough effect; an effect the other way counts as inactive or inconclusive; note: nearly all actives have a fitted effect of over 65% in size)
Method in brief: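 Steps: enzyme/substrate mix dispensed; compound added, 10 min RT; NADPH regeneration solution added, 60 min RT; luciferin detection buffer stops reaction; 20 min later luminescence measured.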

[3] = molecular target: DNA dC->dU-editing enzyme APOBEC-3G (Homo sapiens) (UniProt Q9HC16); test: qHTS for inhibitors of Vif-A3G interactions: Validation (AID 588379; active = well fitted curve in the direction sought with a large enough effect; an effect the other way counts as inactive or inconclusive; note: 0% is about no effect)
Method in brief: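 HeLa cells stably expressing Vif and A3G-eYFP, 700 cells/well, incubated overnight at 37 deg C, then exposed to compound overnight at 37 deg C. Inhibition of Vif-mediated degradation read as increased yellow fluorescence (Ex 488/Em 500-530) by laser-scanning cytometry.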

[4] = molecular target: 3',5'-cyclic-AMP phosphodiesterase 4B (Homo sapiens) (UniProt Q07343); test: qHTS Assay for Inhibitors of PDE-IV (AID 607; active = well fitted activation curve with a large enough effect in the main read-out, with a control signal flat, not every such curve was filed as active; note: % of control where 0% means no effect)
Method in brief: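 The readout is membrane depolarisation from a cAMP-sensing CNG channel, detected with a potential dye at ex 535/em 590. Cells were HEK293-derived (endogenous PDE-IV) at 1000 cells/well, titrated up to 22.9 uM final.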

[5] = molecular target: Bile acid receptor (Homo sapiens) (UniProt Q96RI1); test: qHTS assay for small molecule antagonists of farnesoid X receptor signaling (AID 588526); note: % is set by controls: 0 for no effect and ±100 for the full control effect
Method in brief: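 Beta-lactamase reporter antagonist mode: HEK293T FXR-UAS-bla cells, titrated compound, CDCA stimulation, 16 h 37 C, CCF4 dye 2 h RT. Data normalized to CDCA 50 uM and DMSO; Hill-fit IC50.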

[6] = molecular target: Bile acid receptor (Homo sapiens) (UniProt Q96RI1); test: qHTS assay for small molecule agonists of farnesoid X receptor signaling (AID 588527); details: HEK293T FXR-UAS-bla, beta-lactamase ratio, 16 h; activation: stronger effect = higher value;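 note: series mostly up to about 77 µM; 0% = vehicle basal and 100% = reference agonist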
Method in brief: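 Read-out: beta-lactamase reporter fluorescence with CCF4 substrate in GeneBLAzer FXR-UAS-bla HEK293T cells, after 16 h compound exposure at 37 C. Response scaled between DMSO basal (0%) and chenodeoxycholic acid at 100 uM (100%).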

[7] = qHTS assay for small molecule antagonists of peroxisome proliferator-activated receptor delta signaling (AID 588535; active = well fitted inhibition curve with a large enough effect in the signal ratio, with a control signal flat, not every such curve was filed as active; the % refers to the signal ratio;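 for max response: cells co-treated with a PPAR-delta agonist as stimulator during compound exposure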); details: HEK293T PPARd-UAS-bla, beta-lactamase FRET ratio, 18 h; 460 nm channel
Method in brief: (§1)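 HEK293T PPAR-delta-UAS-bla cells, 4000/well, 2% charcoal/dextran FBS; 5 h 37 C; cpd titration; 18 h 37 C; CCF4 2 h RT; FI 460/530 nm; Hill fit → IC50, efficacy.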

[8] = molecular target: Peroxisome proliferator-activated receptor delta (Homo sapiens) (UniProt Q03181); test: as above
Method in brief: as §1

[9] = molecular target: Peroxisome proliferator-activated receptor gamma (Homo sapiens) (UniProt P37231); test: qHTS assay for small molecule antagonists of peroxisome proliferator-activated receptor gamma signaling (AID 588537; active = well fitted inhibition curve with a large enough effect in the signal ratio, with a control signal flat, not every such curve was filed as active; the % refers to the signal ratio;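 note: reporter cells co-stimulated with 50 nM rosiglitazone agonist during compound treatment; % of control where 0% means no effect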)
Method in brief: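 Antagonist mode, beta-lactamase reporter in HEK293; charcoal/dextran FBS 1%; 3000 cells/well, 37 C 6-6.5 h; cpd titration + rosiglitazone 50 nM final, 16 h 37 C; CCF4, 2 h RT; 460/530 nm; Hill fit → IC50, efficacy.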

[10] = molecular target: Retinoic acid receptor RXR-alpha (Homo sapiens) (UniProt P19793); test: qHTS assay for small molecule agonists of retinoid X receptor alpha signaling (AID 588544);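 note: 0% = DMSO basal wells and 100% = reference agonist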
[11] = qHTS assay for small molecule agonists of the antioxidant response element (ARE) signaling pathway (AID 651741; active = well fitted activation curve with a large enough effect in the signal ratio; the % refers to the signal ratio; note: potency is the fitted concentration of half-maximal effect; for activation: % of control where 0% means no effect)
Method in brief: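 Quantitative HTS in HepG2 cells stably expressing an ARE-beta-lactamase reporter; 16 h compound exposure at 37 C, followed by 2 h room-temperature incubation with LiveBLAzer B/G FRET substrate and fluorescence measurement.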

[12] = molecular target: Nuclear receptor subfamily 1 group I member 2 (Rattus norvegicus) (UniProt Q9R1A7); test: qHTS assay for small molecule activators of the rat pregnane X receptor (rPXR) signaling pathway (AID 651751; call rule not given here; note: 0% is about no effect); details: rPXR reporter cells, luciferase (One-Glo), 24 h
[13] = qHTS assay for small molecule activators of the human pregnane X receptor (PXR) signaling pathway (AID 720659; call rule not given here; note: 0% is about no effect)
[14] = molecular target: Glucocorticoid receptor (Homo sapiens) (UniProt P04150); test: qHTS assay for small molecule antagonists of glucocorticoid receptor signaling (AID 588533; active = well fitted inhibition curve with a large enough effect in the signal ratio, with a control signal flat, not every such curve was filed as active; the % refers to the signal ratio;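 note: cells stimulated with 2 nM dexamethasone as agonist; % is set by controls: 0 for no effect and ±100 for the full control effect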)
Method in brief: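 Antagonist-mode qHTS: compound titrations added to GRE-bla HeLa cells, then dexamethasone 2 nM final; 18 h, 37 C. CCF4 FRET fluorescence normalized to dexamethasone and DMSO; IC50 from Hill fit.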

[15] = molecular target: Androgen receptor (Homo sapiens) (UniProt P10275); test: qHTS assay for small molecule agonists of androgen receptor signaling (AID 588515; active = well fitted curve in the direction sought with a large enough effect in the signal ratio, with a control signal flat; the % refers to the signal ratio; note: % is set by controls: 0 for no effect and ±100 for the full control effect); details: AR-UAS-bla HEK293, beta-lactamase ratio, agonist 16 h; stronger effect = higher value
Method in brief: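 EC50 and efficacy came from Hill fits of titrations (up to 92 uM) normalized to 30 nM R1881 as 100% and DMSO as 0%. Compound exposure was 16 h at 37 C on AR-UAS-bla HEK293 cells, with a 405/460/530 nm CCF4 fluorescence read.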

[16] = molecular target: Androgen receptor (Homo sapiens) (UniProt P10275); test: qHTS assay for small molecule antagonists of androgen receptor signaling (AID 588516; active = well fitted curve in the direction sought with a large enough effect in the signal ratio, with a control signal flat, not every such curve was filed as active; the % refers to the signal ratio; note: % is set by controls: 0 for no effect and ±100 for the full control effect)
Method in brief: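 Cells were plated and incubated 5 h, compounds added in titration, then R1881 (10 nM final) as agonist. After 16 h at 37 C, CCF4 substrate was loaded for 2 h at room temperature and fluorescence measured.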

[17] = molecular target: Thyroid hormone receptor beta (Homo sapiens) (UniProt P10828); test: qHTS assay for small molecule antagonists of thyroid hormone receptor beta signaling (AID 588547; active = well fitted inhibition curve with a large enough effect in the signal ratio, with a control signal flat, not every such curve was filed as active; the % refers to the signal ratio); details: TR-UAS-bla HEK293, beta-lactamase ratio, antagonist mode, 18 h
Method in brief: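 Inhibition of T3-driven (0.4nM final) beta-lactamase reporter activity was measured over 0.59 nM to 92 uM compound after 18 h at 37 C. The cells were GripTite HEK293 TR-UAS-bla in charcoal/dextran-stripped serum, with CCF4 ratio read-out and IC50 from Hill fits.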

Sequence of Bile acid receptor (Homo sapiens) (Q96RI1 whole entry, looked up): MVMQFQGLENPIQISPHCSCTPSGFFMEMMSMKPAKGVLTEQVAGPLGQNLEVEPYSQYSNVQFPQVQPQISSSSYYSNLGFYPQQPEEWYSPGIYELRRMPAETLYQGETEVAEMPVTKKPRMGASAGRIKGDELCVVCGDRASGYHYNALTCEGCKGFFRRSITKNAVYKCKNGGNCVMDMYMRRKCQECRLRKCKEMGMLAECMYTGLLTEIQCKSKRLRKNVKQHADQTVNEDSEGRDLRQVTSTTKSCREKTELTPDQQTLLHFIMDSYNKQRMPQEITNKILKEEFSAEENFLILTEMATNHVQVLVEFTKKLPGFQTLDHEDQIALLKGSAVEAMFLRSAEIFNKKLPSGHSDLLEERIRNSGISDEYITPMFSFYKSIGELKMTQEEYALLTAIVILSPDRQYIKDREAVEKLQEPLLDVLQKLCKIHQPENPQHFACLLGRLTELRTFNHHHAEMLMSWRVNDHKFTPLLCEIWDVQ
Sequence of Retinoic acid receptor RXR-alpha (Homo sapiens) (P19793 whole entry, looked up): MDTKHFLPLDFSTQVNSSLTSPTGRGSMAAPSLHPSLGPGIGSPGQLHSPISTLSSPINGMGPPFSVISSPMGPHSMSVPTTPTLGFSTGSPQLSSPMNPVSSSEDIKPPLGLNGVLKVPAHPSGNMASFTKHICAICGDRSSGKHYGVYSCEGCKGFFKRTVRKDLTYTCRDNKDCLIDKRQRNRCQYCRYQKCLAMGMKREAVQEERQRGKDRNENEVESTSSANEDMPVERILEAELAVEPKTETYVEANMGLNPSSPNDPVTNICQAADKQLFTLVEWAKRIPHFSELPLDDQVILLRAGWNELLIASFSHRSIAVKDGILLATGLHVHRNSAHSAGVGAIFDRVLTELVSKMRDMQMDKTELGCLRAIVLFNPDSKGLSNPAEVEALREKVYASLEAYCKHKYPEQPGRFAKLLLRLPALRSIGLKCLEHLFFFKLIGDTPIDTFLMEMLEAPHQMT
Sequence of DNA dC->dU-editing enzyme APOBEC-3G (Homo sapiens) (Q9HC16 whole entry, looked up): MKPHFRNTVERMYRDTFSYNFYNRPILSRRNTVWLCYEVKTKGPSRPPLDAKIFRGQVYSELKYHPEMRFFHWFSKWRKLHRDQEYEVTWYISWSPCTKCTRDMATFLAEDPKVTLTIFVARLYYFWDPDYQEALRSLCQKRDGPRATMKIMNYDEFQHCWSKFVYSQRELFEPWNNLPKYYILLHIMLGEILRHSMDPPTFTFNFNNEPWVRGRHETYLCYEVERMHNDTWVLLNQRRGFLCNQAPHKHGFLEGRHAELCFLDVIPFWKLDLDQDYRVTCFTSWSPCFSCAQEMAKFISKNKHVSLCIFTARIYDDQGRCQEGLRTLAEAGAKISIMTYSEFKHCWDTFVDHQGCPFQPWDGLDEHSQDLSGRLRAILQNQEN
Sequence of Androgen receptor (Homo sapiens) (P10275 whole entry, looked up): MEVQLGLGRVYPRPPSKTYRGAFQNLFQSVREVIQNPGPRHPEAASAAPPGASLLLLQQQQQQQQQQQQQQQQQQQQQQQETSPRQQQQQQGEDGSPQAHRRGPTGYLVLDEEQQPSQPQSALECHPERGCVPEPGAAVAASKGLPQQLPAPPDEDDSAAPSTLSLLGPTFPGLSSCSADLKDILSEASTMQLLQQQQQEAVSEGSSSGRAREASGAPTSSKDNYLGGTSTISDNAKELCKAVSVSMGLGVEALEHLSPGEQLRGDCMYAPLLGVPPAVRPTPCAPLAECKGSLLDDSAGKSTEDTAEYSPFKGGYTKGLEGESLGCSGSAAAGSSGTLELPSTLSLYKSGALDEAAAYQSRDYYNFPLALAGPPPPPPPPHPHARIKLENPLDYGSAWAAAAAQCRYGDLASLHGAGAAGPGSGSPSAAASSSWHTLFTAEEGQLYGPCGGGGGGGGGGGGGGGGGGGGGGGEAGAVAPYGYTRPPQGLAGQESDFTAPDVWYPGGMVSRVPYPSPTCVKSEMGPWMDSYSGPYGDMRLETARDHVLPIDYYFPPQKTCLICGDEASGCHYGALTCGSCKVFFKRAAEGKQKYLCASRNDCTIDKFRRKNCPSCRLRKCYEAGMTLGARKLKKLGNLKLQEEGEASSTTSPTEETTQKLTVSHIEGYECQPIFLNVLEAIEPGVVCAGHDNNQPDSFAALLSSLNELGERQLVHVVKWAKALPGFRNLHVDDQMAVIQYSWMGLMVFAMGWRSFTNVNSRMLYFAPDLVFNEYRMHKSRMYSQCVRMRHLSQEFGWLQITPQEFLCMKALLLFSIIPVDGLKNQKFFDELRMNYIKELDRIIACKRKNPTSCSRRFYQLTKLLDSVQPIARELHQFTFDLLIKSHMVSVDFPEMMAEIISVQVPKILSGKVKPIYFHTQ
Sequence of Peroxisome proliferator-activated receptor gamma (Homo sapiens) (P37231 whole entry, looked up): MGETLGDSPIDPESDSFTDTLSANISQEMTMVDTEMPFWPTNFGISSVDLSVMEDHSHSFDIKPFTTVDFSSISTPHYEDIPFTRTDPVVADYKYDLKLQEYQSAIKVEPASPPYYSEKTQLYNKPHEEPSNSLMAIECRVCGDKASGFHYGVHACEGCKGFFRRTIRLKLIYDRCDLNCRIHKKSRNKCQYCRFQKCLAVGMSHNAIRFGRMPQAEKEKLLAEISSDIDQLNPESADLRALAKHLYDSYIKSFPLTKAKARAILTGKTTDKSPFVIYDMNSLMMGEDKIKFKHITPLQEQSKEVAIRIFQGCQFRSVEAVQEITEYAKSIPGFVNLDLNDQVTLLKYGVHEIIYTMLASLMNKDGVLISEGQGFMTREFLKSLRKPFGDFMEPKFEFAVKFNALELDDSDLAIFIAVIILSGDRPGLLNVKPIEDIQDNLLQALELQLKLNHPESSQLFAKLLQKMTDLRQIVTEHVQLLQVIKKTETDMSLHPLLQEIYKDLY
Sequence of Glucocorticoid receptor (Homo sapiens) (P04150 whole entry, looked up): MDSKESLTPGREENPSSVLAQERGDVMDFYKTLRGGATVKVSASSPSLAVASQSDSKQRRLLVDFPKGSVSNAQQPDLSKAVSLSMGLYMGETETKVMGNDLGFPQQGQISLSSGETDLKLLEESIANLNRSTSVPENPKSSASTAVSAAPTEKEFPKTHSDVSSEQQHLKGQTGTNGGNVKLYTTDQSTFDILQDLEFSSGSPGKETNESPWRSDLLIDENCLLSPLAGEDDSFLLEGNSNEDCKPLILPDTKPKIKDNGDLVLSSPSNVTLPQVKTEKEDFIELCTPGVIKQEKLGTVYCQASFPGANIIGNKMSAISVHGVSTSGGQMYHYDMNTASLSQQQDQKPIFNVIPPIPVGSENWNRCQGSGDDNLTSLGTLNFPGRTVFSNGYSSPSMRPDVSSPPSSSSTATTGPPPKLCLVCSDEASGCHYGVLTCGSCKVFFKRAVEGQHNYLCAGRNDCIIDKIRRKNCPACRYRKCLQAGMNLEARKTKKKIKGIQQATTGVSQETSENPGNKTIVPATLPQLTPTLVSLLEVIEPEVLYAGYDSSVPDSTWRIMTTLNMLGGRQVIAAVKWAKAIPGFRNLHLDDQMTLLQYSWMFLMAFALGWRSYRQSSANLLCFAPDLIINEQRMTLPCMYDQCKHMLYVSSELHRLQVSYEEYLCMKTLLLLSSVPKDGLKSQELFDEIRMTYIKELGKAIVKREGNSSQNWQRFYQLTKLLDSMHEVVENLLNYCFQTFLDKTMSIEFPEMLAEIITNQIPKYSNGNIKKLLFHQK
Sequence of Thyroid hormone receptor beta (Homo sapiens) (P10828 whole entry, looked up): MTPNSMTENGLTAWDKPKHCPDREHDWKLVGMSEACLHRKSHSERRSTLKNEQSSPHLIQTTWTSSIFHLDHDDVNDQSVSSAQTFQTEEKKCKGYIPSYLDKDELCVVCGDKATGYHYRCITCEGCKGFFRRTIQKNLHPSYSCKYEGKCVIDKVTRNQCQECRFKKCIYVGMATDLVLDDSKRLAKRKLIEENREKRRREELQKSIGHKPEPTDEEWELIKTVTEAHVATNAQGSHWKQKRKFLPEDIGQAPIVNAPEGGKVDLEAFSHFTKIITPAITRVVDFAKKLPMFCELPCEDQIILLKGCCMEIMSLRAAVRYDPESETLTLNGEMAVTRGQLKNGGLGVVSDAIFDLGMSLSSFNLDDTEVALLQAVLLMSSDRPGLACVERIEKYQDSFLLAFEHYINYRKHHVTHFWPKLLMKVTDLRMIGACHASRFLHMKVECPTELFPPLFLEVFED
Sequence of Peroxisome proliferator-activated receptor delta (Homo sapiens) (Q03181 whole entry, looked up): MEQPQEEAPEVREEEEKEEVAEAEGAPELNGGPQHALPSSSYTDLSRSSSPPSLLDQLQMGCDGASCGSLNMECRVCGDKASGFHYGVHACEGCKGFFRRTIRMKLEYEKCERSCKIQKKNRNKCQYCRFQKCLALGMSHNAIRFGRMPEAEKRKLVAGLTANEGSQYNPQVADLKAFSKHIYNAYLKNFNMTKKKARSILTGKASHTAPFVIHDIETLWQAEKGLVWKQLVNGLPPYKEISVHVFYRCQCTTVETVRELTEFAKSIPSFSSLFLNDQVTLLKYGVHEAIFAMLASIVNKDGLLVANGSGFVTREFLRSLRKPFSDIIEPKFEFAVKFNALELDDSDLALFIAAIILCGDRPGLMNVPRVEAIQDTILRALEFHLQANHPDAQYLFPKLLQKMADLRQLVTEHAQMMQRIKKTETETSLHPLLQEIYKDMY
Sequence of Nuclear receptor subfamily 1 group I member 2 (Rattus norvegicus) (Q9R1A7 whole entry, looked up): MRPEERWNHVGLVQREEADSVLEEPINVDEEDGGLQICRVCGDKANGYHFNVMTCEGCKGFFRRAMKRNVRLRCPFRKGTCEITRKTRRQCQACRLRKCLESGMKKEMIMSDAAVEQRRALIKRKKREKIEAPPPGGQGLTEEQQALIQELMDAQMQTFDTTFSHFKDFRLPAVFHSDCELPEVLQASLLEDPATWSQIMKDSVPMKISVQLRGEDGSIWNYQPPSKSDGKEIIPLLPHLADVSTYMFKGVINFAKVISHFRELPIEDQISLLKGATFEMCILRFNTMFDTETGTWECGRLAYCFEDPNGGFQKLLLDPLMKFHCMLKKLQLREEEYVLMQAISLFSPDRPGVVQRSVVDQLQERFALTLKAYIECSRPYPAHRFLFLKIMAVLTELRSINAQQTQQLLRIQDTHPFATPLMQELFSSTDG

CCCC/C=C/[C@@H](NP(=O)(c1ccccc1)c1ccccc1)c1ccccc1OC
inactive: outcome [1] | Potency [2]

C[C@]12[C@H](O)CC3C(CC[C@@H]4C[C@@H](O)CC[C@]34C)[C@@]1(O)CC[C@@H]2C1=CC(=O)OC1 (stereo partly drawn)
inactive: outcome [3]

COc1ccc(CC2c3cc(OC)c(OC)cc3CCN2C)cc1OC (stereo not drawn)
inactive: outcome [3]

CC1CCC2C(C)C(=O)OC3OC4(C)CCC1C32OO4 (stereo not drawn)
inactive: outcome [3]

CN(C)C1C(=O)C(C(N)=O)=C(O)[C@@]2(O)C(=O)C3=C(O)c4c(O)cccc4[C@@](C)(O)C3C[C@@H]12 (stereo partly drawn)
inactive: outcome [3]

CN1C[C@@H](CO)C=C2c3cccc4[nH]cc(c34)CC21 (stereo partly drawn)
inactive: outcome [3]

C=C(CC1(CNP(=O)(c2ccccc2)c2ccccc2)CC1)c1ccccc1
inactive: outcome [1] | Potency [2]

O=C(Oc1ccc([N+](=O)[O-])cc1)N1CCC(N2CCCCC2)CC1
inactive: outcome [1] | outcome [4]

O=c1cccc2n1CC1CC2CN2CCCC[C@H]12 (stereo partly drawn)
inactive: outcome [3]

CNC(=O)Oc1ccc(N(C)C)c(C)c1
inactive: Potency [5] | activation [6] 0.727% | Potency [8] | Potency [9] | Potency [10] | max response [12] 2.85% | outcome [13]
active: Potency [11] 54.5 µM
-23.4%: max response [7]

COc1ccc(O)c(C(C)(C)C)c1
inactive: Potency [5] | activation [6] -2.62% | Potency [14] | Potency [10] | max response [12] 3.52%

C/C=C(\C)C(=O)O[C@H]1C[C@@H](OC(C)=O)[C@@]2(C(=O)OC)CO[C@H]3[C@@H](O)[C@@](C)([C@]45O[C@@]4(C)[C@H]4C[C@@H]5O[C@@H]5OC=C[C@@]54O)[C@H]4[C@]1(CO[C@]4(O)C(=O)OC)[C@@H]32
inactive: activation [15] 2.71% | Potency [16] | Potency [5] | Potency [9] | Potency [10] | activity change % (negative = inhibition) [17] 7.18%

CCCCC(CC)C(=O)Cl (stereo not drawn)
inactive: Potency [5] | activation [6] -2.28% | Potency [14] | Potency [8] | Potency [9] | Potency [10] | activity change % (negative = inhibition) [17] 0.279% | Potency [11] | max response [12] -0.98% | outcome [13]
9%: max response [7]

Cc1cnc(C2=NC(C)(C(C)C)C(=O)N2)c(C(=O)O)c1 (stereo not drawn)
inactive: activation [15] -8.96% and 2.01% | Potency [8] | Potency [9] | Potency [10] | activity change % (negative = inhibition) [17] -3.72% and -20.5% | Potency [11] | max response [12] 5.11% and -5.71%
-1.47%: max response [7]

Cc1cc(Cl)ccc1OCC(=O)O
inactive: activation [15] -0.462% and -10.2% | Potency [16] | Potency [14] | Potency [9] | Potency [10] | activity change % (negative = inhibition) [17] 22.2% and -4.04% | max response [12] -1.6% and -6.7% | outcome [13]

CCOP(=S)(OCC)Oc1cnc2ccccc2n1
inactive: Potency [5] | activation [6] 1.65% | Potency [14] | Potency [8] | Potency [9] | activity change % (negative = inhibition) [17] -0.975% | Potency [11] | max response [12] 7.55%
6.57%: max response [7]
